# Experimental data reported in PubChem BioAssay (Tox21).
# Inconclusive results are not listed. Values without a mark were called inactive. Activity calls are given as the source filed them. Calls come from the whole dose curve.
# Test: Nuclear factor erythroid 2-related factor 2/antioxidant responsive element (Nrf2/ARE) small molecule agonists: luciferase reporter gene qHTS assay in human keratinocytes (AID 1919969); note: nearly all actives have a fitted effect of over 35% in size
# Settings: KeratinoSens HaCaT ARE-luciferase, luminescence, 24 h; series mostly up to 92.4 µM; activity, positive = activation: at the top concentration
# Description: National Center for Advancing Translational Sciences [NCATS]
# Division of Preclinical Innovation [DPI]
# U.S. Environmental Protection Agency [EPA]
# National Institutes of Environmental Health Sciences [NIEHS]
# National Toxicology Program [NTP]
# U.S. Food and Drug Administration [FDA]
# Oxidative stress has been implicated in the pathogenesis of a variety of diseases ranging from cancer to neurodegeneration. The antioxidant response element (ARE) signaling pathway plays an important role in the amelioration of oxidative stress. The KeratinoSens (Givaudan, Switzerland) is an in vitro test method which quantifies luciferase induction as a measure of activation of Keap1-Nrf2-antioxidationt/electrophile response element (ARE) dependant pathway in HaCaT human keratinocytes stably transfected with a selectable plasmid. The KeratinoSens assay is a cell-based assay with a reporter cell line to detect potential skin sensitizers by their ability to induce the Nrf2/ARE-response. The activation of the report gene under culture conditions can be detected by ONE-Glo Luciferase Assay System (Promega, Madison, WI). This cell line has been used to screen the Tox21 10K compound library to identify agonists that induce oxidative stress. The cytotoxicity of the Tox21 compound library against the KS-ARE cell line was tested in parallel by measuring the cell viability using CellTiter- Fluor assay system (Promega, Madison, WI) in the same wells.
# HaCaT derived cell line KeratinoSens were dispensed at 1,500 cells/5uL/well in 1536-well white wall/solid bottom plates using a Multidrop Combi (ThermoFisher Scientific, Waltham, MA) dispenser. After the assay plates were incubated at 37 C/5% CO2 for 5 h, 23 nL of compounds dissolved in DMSO, positive controls or DMSO only was transferred to the assay plate by a pintool workstation (Kalypsys, San Diego, CA). The plates were incubated at 37 C/5% CO2 for 23 h, followed by addition of 1uL/well of CellTiter-Fluor reagent into the assay plates using a Flying Reagent Dispenser (Aurora Discovery, San Diego, CA) for cell viability readout that measures cytotoxicity. After 1 h incubation at 37 C/5% CO2 the fluorescence intensity was measured using a ViewLux (PerkinElmer, Shelton, CT) plate reader. Then 4uL/well of One-Glo were added using a Flying Reagent Dispenser. After the plates were incubated at room temperature for 30 min, the luminescence intensity in the assay plates was measured using ViewLux plate reader.
# % is set by controls: 0 for no effect and ±100 for the full control effect; potency is the fitted concentration of half-maximal effect.
SMILES,"activity, positive = activation",Potency
CCCCCCCCCC(=O)OCC,-5.07%,–
CCCCCCCCCC=O,-12.9%,–
CN1CCN(N)CC1,-1.05% [at 42.5 µM],–
CCN(CC)c1ccc(C=O)cc1,8.08%,–
Cc1cccc(Oc2ccccc2)c1,14.8%,–
CC1=CC[C@H](C(C)C)C=C1,21.3%,–
CCC(C)c1cc([N+](=O)[O-])cc([N+](=O)[O-])c1OC(=O)OC(C)C (stereo not given),–,9.69 µM (active)
O=C1OC(O)C(C(Cl)Cl)=C1Cl (stereo not given),–,25.1 µM (active)
O=C(O)c1ccc[n+]([O-])c1,0.71% [at 42.5 µM],–
CC[N+](CC)(CC)CCOc1cccc(OCC[N+](CC)(CC)CC)c1OCC[N+](CC)(CC)CC,-3.85% [at 42.5 µM],–
Oc1ccccc1Cc1ccccc1O,-2.54%,–
C=COCC(C)C,-8.84%,–
NC(=O)c1ncn([C@@H]2O[C@H](CO)[C@@H](O)[C@H]2O)c1N,-1.88% [at 42.5 µM],–
C[C@@H](O)[C@H](N)C(=O)O,1.15% [at 19 µM],–
Oc1cc(O)c(Cl)cc1Cl,–,55.8 µM (active)
CCOC(=O)Cc1cccc2ccccc12,-5.72%,–
NC1CCN(c2cccc(Cl)n2)CC1,-0.531% [at 42.5 µM],–
COc1cc2c(cc1OC)-c1cc3ccc(OC)c(OC)c3c[n+]1CC2,-2.17%,–
BrCCCCCBr,-0.418%,–
C=CC(C)C#N (stereo not given),2.89%,–

SMILES,"activity, positive = activation",Potency
O=C(CCBr)N1CCN(C(=O)CCBr)CC1,0.655% [at 42.5 µM],–
CC(C)CCCCCCOC(=O)CCCCC(=O)OCCCCCCC(C)C,-3.26%,–
C=Cc1ccccc1,-7.68%,–
Nc1ccc(S(=O)(=O)Nc2ccccn2)cc1,9.97% [at 42.5 µM],–
CCN1CCCC1CNC(=O)c1cc(S(N)(=O)=O)ccc1OC (stereo not given),-0.0633%,–
CC1=C(CC=O)C(C)(C)CCC1,-2.38%,–
COc1cc2c3cc1Oc1cc(ccc1O)C[C@@H]1c4c(cc(OC)c(O)c4Oc4ccc(cc4)C[C@@H]3N(C)CC2)CC[N+]1(C)C,-0.417% [at 42.5 µM],–
C[C@]12CCC(=O)C=C1CC[C@@H]1[C@@H]2CC[C@@]2(C)[C@H]1CC[C@]2(O)C(=O)CO,5.85% [at 42.5 µM],–
Cc1ccc(NC(N)=O)cc1,-5.94%,–
OCCCO,-4.16%,–
COC(=O)c1c(C)cc(O)c(C)c1O,0.784%,–
CCc1ccc(C(=O)C(C)CN2CCCCC2)cc1 (stereo not given),0.423% [at 42.5 µM],–
O=C(O)c1cc(Cl)cc(Cl)c1,-5.22%,–
Cc1oc(-c2ccccc2)nc1CCC(=O)c1ccc(CC2SC(=O)NC2=O)cc1 (stereo not given),-3.91% [at 42.5 µM],–
CCNC(=O)NCCCOc1cccc(CN2CCCCC2)c1,0.555% [at 42.5 µM],–
O=C(O)C(O)[C@H](O)[C@@H](O)[C@H](O)[C@H](O)CO (stereo not given in full),-4.56%,–
c1ccc(CNc2ncnc3nc[nH]c23)cc1,-0.0802%,–
CCCc1ncc(C(=O)O)s1,4.13% [at 42.5 µM],–
CCC(=O)CC(C)CC (stereo not given),-3.45% [at 0.349 µM],–
CCCCCCC(O)CO (stereo not given),-0.547%,–
